Reference: ChEMBL document CHEMBL2218924, “A broad activity screen in support of a chemogenomic map for kinase signalling research and drug discovery” (Biochem J, 2013)

Tests used:
[1] = molecular target: Insulin receptor (Homo sapiens) (UniProt P06213); conditions: at 10 µM
[2] = molecular target: Insulin receptor (Homo sapiens) (UniProt P06213); conditions: at 1 µM
[3] = molecular target: Insulin receptor (Homo sapiens) (UniProt P06213); conditions: at 10 µM; remark: listed apart in the source
[4] = molecular target: Interleukin-1 receptor-associated kinase 1 (Homo sapiens) (UniProt P51617); conditions: at 1 µM
Sequence of Interleukin-1 receptor-associated kinase 1 (Homo sapiens) (P51617 whole entry, looked up): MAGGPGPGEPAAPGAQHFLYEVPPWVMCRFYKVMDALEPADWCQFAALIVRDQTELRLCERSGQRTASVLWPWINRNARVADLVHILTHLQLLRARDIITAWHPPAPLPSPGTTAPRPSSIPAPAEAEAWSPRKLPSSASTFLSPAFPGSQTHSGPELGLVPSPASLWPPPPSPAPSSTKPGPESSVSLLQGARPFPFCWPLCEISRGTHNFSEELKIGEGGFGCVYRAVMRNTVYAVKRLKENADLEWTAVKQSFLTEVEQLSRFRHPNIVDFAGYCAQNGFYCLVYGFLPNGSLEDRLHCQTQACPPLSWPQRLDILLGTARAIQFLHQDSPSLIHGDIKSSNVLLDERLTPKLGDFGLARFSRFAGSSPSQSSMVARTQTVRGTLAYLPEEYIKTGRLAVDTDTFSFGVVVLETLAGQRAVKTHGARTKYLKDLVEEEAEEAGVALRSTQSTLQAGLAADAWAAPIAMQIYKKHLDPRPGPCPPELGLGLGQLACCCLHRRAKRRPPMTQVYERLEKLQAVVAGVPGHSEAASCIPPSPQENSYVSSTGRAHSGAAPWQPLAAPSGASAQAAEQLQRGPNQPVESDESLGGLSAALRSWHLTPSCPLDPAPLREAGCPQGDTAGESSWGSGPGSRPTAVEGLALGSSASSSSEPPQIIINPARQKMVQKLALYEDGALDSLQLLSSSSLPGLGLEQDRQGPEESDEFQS

[5] = molecular target: Interleukin-1 receptor-associated kinase 1 (Homo sapiens) (UniProt P51617); conditions: at 10 µM
[6] = molecular target: T1, Interleukin-1 receptor-associated kinase 4 (Homo sapiens) (UniProt Q9NWZ3); conditions: at 1 µM
T1 sequence (whole entry): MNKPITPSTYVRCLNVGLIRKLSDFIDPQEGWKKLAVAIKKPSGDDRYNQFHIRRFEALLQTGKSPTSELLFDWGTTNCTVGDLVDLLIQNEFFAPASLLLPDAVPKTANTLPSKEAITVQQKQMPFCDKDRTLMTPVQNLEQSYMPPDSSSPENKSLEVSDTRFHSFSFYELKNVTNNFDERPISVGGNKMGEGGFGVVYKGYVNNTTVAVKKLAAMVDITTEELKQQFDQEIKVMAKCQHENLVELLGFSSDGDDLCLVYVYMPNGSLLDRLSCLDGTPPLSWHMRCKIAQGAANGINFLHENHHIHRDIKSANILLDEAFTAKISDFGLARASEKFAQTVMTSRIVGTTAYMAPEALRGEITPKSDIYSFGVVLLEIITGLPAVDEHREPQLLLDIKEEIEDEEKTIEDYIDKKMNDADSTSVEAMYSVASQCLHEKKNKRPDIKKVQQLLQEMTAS

[7] = molecular target: T1, Interleukin-1 receptor-associated kinase 4 (Homo sapiens); conditions: at 10 µM
[8] = molecular target: Insulin receptor-related protein (Homo sapiens) (UniProt P14616); conditions: at 1 µM
Sequence of Insulin receptor-related protein (Homo sapiens) (P14616 27-742 limits assumed): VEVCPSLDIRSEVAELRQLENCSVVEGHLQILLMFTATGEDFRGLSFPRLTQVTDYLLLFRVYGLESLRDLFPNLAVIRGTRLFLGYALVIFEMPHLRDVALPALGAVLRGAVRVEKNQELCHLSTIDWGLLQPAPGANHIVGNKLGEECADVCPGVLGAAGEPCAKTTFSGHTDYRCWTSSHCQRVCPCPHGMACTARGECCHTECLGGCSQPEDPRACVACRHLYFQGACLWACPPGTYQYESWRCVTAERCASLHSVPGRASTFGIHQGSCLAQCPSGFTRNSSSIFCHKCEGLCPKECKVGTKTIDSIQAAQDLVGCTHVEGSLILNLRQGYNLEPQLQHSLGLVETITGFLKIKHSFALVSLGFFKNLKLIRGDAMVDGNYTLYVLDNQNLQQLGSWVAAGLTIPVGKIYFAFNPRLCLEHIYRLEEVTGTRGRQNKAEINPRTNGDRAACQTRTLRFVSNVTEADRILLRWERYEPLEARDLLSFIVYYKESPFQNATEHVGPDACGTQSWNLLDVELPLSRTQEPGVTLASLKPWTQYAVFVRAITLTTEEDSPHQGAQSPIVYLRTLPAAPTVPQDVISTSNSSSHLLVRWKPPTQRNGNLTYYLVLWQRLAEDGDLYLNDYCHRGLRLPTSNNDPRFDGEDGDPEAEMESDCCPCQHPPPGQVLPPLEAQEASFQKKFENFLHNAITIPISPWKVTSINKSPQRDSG
Sequence of Insulin receptor-related protein (Homo sapiens) (P14616 747-1297 limits assumed): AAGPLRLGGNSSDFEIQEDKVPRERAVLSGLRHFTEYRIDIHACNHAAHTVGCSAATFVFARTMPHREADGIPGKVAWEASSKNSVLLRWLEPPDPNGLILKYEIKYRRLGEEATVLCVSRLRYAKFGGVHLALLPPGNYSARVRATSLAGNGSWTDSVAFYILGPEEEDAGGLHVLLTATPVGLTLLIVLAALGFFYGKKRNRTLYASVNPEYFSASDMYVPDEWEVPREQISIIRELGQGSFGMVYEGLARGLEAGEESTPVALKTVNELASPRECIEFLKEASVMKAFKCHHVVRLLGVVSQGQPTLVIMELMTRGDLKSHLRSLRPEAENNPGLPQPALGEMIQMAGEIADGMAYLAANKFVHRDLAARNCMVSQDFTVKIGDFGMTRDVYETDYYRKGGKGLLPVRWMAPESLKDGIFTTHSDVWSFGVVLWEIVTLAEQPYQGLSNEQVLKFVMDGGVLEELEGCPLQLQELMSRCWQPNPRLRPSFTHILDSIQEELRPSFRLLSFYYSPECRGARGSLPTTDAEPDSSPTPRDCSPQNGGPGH

[9] = molecular target: Insulin receptor-related protein (Homo sapiens) (UniProt P14616); conditions: at 10 µM
[10] = molecular target: T2, Tyrosine-protein kinase ITK/TSK (Homo sapiens) (UniProt Q08881); conditions: at 1 µM
T2 sequence (whole entry): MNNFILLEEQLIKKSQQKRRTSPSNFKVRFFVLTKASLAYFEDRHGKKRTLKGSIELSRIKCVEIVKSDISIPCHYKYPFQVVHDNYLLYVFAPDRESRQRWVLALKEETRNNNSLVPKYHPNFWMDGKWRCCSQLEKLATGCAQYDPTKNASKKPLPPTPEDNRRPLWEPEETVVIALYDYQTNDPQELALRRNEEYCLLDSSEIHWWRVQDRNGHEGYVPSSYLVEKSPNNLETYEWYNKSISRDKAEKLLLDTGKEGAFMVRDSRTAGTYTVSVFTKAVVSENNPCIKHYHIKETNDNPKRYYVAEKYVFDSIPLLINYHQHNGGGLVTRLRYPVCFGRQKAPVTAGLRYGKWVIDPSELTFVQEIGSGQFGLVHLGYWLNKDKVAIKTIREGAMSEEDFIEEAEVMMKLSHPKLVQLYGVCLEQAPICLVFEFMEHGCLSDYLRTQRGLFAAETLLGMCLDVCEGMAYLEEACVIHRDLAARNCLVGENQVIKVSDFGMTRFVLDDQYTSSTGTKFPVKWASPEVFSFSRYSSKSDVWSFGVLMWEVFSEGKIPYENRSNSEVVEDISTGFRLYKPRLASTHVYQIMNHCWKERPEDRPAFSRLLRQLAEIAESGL

[11] = molecular target: T2, Tyrosine-protein kinase ITK/TSK (Homo sapiens); conditions: at 10 µM
[12] = molecular target: Tyrosine-protein kinase JAK2 (Homo sapiens) (UniProt O60674); conditions: at 1 µM
[13] = molecular target: Tyrosine-protein kinase JAK2 (Homo sapiens) (UniProt O60674); conditions: at 10 µM
[14] = molecular target: T3, Tyrosine-protein kinase JAK3 (Homo sapiens) (UniProt P52333); conditions: at 1 µM
T3 sequence (whole entry): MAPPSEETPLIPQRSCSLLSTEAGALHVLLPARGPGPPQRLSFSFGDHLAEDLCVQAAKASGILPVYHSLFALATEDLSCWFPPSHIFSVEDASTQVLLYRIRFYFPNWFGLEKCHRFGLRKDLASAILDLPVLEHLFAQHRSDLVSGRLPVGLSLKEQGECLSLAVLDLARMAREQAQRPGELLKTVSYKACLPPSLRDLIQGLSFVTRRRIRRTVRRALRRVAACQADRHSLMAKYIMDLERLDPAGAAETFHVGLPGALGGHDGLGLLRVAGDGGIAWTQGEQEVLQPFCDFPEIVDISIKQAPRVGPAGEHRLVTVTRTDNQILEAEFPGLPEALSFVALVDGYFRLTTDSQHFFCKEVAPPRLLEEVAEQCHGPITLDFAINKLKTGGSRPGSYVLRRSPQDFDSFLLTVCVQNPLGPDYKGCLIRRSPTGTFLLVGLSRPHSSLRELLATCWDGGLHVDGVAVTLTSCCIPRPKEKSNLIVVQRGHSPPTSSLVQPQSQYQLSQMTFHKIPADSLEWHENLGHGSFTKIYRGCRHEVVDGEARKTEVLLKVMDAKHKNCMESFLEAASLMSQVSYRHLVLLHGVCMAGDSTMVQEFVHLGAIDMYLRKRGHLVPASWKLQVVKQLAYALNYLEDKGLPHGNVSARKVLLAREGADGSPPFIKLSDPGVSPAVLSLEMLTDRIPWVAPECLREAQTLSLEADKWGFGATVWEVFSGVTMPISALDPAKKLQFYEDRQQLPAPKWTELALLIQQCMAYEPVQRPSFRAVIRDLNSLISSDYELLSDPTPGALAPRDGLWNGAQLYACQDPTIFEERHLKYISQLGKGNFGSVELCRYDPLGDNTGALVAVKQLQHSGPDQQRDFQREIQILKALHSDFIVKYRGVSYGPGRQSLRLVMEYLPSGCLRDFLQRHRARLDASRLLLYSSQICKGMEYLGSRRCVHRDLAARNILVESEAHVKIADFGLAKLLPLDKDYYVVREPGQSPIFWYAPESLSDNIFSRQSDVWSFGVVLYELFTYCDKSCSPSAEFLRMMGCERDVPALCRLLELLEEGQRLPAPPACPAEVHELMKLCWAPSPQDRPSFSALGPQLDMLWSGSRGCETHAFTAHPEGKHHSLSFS

[15] = molecular target: T3, Tyrosine-protein kinase JAK3 (Homo sapiens); conditions: at 10 µM
[16] = molecular target: Mitogen-activated protein kinase 8 (Homo sapiens) (UniProt P45983); conditions: at 1 µM
Sequence of Mitogen-activated protein kinase 8 (Homo sapiens) (P45983 whole entry): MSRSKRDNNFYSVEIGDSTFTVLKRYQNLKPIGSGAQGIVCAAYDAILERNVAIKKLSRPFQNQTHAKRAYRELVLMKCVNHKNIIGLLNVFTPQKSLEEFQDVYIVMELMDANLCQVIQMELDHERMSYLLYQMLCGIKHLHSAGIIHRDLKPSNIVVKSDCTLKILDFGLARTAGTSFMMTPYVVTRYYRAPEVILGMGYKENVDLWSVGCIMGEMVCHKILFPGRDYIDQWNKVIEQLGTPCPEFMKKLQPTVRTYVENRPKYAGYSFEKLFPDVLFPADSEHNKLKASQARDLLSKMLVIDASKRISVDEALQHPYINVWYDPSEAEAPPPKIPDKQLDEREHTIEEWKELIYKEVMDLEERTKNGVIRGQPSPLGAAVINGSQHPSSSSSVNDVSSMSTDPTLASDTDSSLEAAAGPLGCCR

[17] = molecular target: Mitogen-activated protein kinase 8 (Homo sapiens) (UniProt P45983); conditions: at 10 µM
[18] = molecular target: Mitogen-activated protein kinase 9 (Homo sapiens) (UniProt P45984); conditions: at 1 µM
Sequence of Mitogen-activated protein kinase 9 (Homo sapiens) (P45984 whole entry, looked up): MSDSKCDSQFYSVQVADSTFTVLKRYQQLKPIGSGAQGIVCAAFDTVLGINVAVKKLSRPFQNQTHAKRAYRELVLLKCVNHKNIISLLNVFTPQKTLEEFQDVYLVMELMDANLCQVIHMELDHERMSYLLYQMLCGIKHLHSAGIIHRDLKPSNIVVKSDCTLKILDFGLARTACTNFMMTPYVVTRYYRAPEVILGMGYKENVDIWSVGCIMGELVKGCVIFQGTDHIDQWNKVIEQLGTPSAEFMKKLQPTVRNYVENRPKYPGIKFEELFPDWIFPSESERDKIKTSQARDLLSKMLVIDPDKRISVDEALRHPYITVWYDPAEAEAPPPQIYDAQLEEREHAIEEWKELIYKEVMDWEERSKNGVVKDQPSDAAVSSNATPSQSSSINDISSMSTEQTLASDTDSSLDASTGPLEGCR

[19] = molecular target: Mitogen-activated protein kinase 9 (Homo sapiens) (UniProt P45984); conditions: at 10 µM
[20] = molecular target: Mitogen-activated protein kinase 10 (Homo sapiens) (UniProt P53779); conditions: at 1 µM
Sequence of Mitogen-activated protein kinase 10 (Homo sapiens) (P53779 whole entry): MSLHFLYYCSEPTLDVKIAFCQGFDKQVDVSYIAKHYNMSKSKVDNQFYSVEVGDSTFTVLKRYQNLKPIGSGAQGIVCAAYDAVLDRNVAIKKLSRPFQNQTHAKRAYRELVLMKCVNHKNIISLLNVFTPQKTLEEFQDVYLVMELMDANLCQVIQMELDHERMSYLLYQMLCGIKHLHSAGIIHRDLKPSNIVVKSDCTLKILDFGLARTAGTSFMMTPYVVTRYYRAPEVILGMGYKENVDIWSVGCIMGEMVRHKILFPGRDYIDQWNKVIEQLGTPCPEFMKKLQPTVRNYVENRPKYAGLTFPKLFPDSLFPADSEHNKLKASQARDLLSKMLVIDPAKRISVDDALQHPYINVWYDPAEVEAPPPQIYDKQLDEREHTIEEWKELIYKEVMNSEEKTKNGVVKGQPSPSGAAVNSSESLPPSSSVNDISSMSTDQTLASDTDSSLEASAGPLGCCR

Sequence of Insulin receptor (Homo sapiens) (P06213 28-758 limits assumed): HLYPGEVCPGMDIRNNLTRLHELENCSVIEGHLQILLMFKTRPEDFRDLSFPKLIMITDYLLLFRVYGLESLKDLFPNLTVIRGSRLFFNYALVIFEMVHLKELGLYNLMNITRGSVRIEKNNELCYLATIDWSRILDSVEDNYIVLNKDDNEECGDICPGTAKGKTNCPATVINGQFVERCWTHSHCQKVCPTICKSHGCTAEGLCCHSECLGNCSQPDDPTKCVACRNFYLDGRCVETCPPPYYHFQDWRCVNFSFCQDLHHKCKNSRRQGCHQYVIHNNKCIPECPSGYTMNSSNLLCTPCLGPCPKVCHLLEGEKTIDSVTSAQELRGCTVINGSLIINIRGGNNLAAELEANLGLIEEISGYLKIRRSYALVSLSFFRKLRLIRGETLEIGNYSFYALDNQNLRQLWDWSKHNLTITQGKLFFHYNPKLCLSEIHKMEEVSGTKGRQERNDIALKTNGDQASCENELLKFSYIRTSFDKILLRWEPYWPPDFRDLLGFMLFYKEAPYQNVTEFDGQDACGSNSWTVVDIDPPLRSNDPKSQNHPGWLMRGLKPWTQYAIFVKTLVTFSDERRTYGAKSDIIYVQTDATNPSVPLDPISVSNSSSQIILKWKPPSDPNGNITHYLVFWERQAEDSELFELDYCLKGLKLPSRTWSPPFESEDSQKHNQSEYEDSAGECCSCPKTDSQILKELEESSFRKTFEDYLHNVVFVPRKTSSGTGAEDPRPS
Sequence of Insulin receptor (Homo sapiens) (P06213 763-1382 limits assumed): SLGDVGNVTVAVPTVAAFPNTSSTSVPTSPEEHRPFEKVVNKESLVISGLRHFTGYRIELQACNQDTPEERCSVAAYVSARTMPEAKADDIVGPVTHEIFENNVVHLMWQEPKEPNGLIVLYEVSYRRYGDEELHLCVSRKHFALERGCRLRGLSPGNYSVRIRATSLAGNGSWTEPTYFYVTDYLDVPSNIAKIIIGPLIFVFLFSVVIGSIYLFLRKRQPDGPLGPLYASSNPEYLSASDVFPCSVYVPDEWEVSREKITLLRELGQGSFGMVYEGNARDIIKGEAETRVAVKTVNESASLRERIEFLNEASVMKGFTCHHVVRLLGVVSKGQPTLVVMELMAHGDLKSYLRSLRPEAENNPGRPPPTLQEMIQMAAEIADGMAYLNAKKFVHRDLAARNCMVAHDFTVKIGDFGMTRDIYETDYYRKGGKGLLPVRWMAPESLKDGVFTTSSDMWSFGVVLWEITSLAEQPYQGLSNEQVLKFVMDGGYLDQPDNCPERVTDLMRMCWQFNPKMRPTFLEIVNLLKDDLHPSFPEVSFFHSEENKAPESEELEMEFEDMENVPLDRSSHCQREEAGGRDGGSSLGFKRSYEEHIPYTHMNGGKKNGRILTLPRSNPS

In the case of `O=C1NC(=O)c2cc(Nc3ccc(F)cc3)c(Nc3ccc(F)cc3)cc21`, the residual activity [1] was 103%, the residual activity [2] was 94% and the residual activity [3] was 85%. The residual activity [4] was 83%, the residual activity [5] was 63% and the residual activity [6] was 99%. The residual activity [7] was 110%, the residual activity [8] was 122% and the residual activity [9] was 83%. It also gave a residual activity [10] of 110%, a residual activity [11] of 101% and a residual activity [12] of 73%. For the same molecule, the residual activity [13] was 119%, the residual activity [14] was 100% and the residual activity [15] was 68%. It also gave a residual activity [16] of 117%, a residual activity [17] of 79% and a residual activity [18] of 112%. The residual activity [19] was 84%.

For `Cn1cc(/C=C2\C(=O)Nc3ccc(S(N)(=O)=O)cc32)c2ccccc21`, the residual activity [1] was 95%, the residual activity [2] was 66% and the residual activity [3] was 64%. The residual activity [4] was 1%, the residual activity [5] was 15% and the residual activity [6] was 0%. For the same molecule, the residual activity [7] was -1%, the residual activity [8] was 124% and the residual activity [9] was 35%. The residual activity [10] was 8%, the residual activity [11] was 1% and the residual activity [12] was 53%. It also gave a residual activity [13] of 21%, a residual activity [14] of 45% and a residual activity [15] of 11%. For the same molecule, the residual activity [16] was 109%, the residual activity [17] was 95% and the residual activity [18] was 98%. The residual activity [19] was 95% and the residual activity [20] was 58%.

In the case of `CC#CC(=O)Nc1cc2c(Nc3ccc(F)c(Cl)c3)ncnc2cn1`, the residual activity [1] was 85%, the residual activity [2] was 103% and the residual activity [3] was 98%. For the same molecule, the residual activity [4] was 94%, the residual activity [5] was 73% and the residual activity [6] was 103%. The residual activity [7] was 98%, the residual activity [8] was 127% and the residual activity [9] was 86%. The residual activity [10] was 100%, the residual activity [11] was 92% and the residual activity [12] was 96%. For the same molecule, the residual activity [13] was 97%, the residual activity [14] was 51% and the residual activity [15] was 59%. It also gave a residual activity [16] of 96%, a residual activity [17] of 72% and a residual activity [18] of 103%. It also gave a residual activity [19] of 95% and a residual activity [20] of 76%.

Molecule `O=C1NC(=O)c2c1c1c3ccccc3[nH]c1c1[nH]c3cc(Br)ccc3c21` has a residual activity [1] of 88%, a residual activity [2] of 103% and a residual activity [3] of 95%. For the same molecule, the residual activity [4] was 106%, the residual activity [5] was 107% and the residual activity [6] was 92%. For the same molecule, the residual activity [7] was 76%, the residual activity [8] was 97% and the residual activity [9] was 84%. It also gave a residual activity [10] of 102%, a residual activity [11] of 97% and a residual activity [12] of 97%. For the same molecule, the residual activity [13] was 106%, the residual activity [14] was 94% and the residual activity [15] was 96%. It also gave a residual activity [16] of 110%, a residual activity [17] of 98% and a residual activity [18] of 110%. It also gave a residual activity [19] of 121% and a residual activity [20] of 77%.
